PubChem BioAssay (EPA / NIEHS)
“And” between values parts separate entries of the source, which are not always exact repeats. Identical values can stand only once. Inconclusive results are not listed. The source made the active and inactive calls. Rule for the calls: active = hit-call score of the fitted dose curve at least 0.9, where 1 is the maximum; inconclusive = response in the unintended direction; inactive = score below 0.9.

What was measured:
[1] = molecular target: Cellular tumor antigen p53 (Homo sapiens) (UniProt P04637); experiment: TOX21_p53_BLA_p2_ratio: Tox21 HCT-116 p53 Agonism Beta-lactamase Assay, Ratio, Phase 2 (AID 2283592)
Procedure, shortened: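 HCT116 cells carrying a p53-responsive beta-lactamase reporter were plated, incubated 5 h at 37C, then dosed with compounds in DMSO (217-fold dilution) for 16 h. CCF4-AM substrate was added for 2 h at room temperature; the 460/530 nm emission ratio gave gain-of-signal activity relative to DMSO.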

[2] = TOX21_p53_BLA_p3_viability: Viability Assessment in the Tox21 HCT-116 p53 Agonism Beta-lactamase Assay, Phase 3 (AID 2283593);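 note: cells exposed to compound for 16 h before reading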
Procedure, shortened: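 HCT-116 cells (4000/well) rested 5 h at 37C, then got DMSO compounds by pin tool (217-fold dilution) for 16 h at 37C, 5% CO2. After the bla read, CellTiter-Glo was added and luminescence read at 30 min, room temperature.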

[3] = molecular target: Cellular tumor antigen p53 (Homo sapiens) (UniProt P04637); experiment: TOX21_p53_BLA_p3_ratio: Tox21 HCT-116 p53 Agonism Beta-lactamase Assay, Ratio, Phase 3 (AID 2283596)
Procedure, shortened: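 HCT116 p53-bla cells (4000/well) given compound in DMSO (217-fold dilution) after 5 h, incubated 16 h at 37C. CCF4-AM substrate 2 h at room temperature; 460/530 nm emission ratio, gain fitted against DMSO.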

[4] = TOX21_p53_BLA_p4_viability: Viability Assessment in the Tox21 HCT-116 p53 Agonism Beta-lactamase Assay, Phase 4 (AID 2283597);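 note: hits lower the luminescence signal meaning cytotoxicity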
Procedure, shortened: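 HCT116 p53-bla cells (4000/well) rested 5 h at 37C, then received compounds in DMSO (217-fold dilution) for 16 h at 37C, 5% CO2. CellTiter-Glo was added after the CCF4-AM read, and luminescence was read after 30 min at room temperature.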

[5] = molecular target: Cellular tumor antigen p53 (Homo sapiens) (UniProt P04637); experiment: TOX21_p53_BLA_p5_ratio: Tox21 HCT-116 p53 Agonism Beta-lactamase Assay, Ratio, Phase 5 (AID 2283599)
Procedure, shortened: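 HCT-116 cells carrying a p53-inducible beta-lactamase reporter were seeded at 4000 cells/well and dosed after 5 h with compound in DMSO (217-fold dilution). After 16 h at 37C, CCF4-AM substrate was added for 2 h, and the 460/530 nm emission ratio was scored as gain-of-signal versus DMSO.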

[6] = TOX21_p53_BLA_p5_viability: Viability Assessment in the Tox21 HCT-116 p53 Agonism Beta-lactamase Assay, Phase 5 (AID 2283600)
Procedure, shortened: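 Cells were plated at 4000/well, rested 5 h at 37C, then given compounds in DMSO (217-fold dilution) for 16 h at 37C, 5% CO2. Following the CCF4-AM beta-lactamase read, CellTiter-Glo was added and luminescence was read after 30 min at room temperature.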

[7] = molecular target: Cellular tumor antigen p53 (Homo sapiens) (UniProt P04637); experiment: TOX21_p53_BLA_p4_ratio: Tox21 HCT-116 p53 Agonism Beta-lactamase Assay, Ratio, Phase 4 (AID 2283601)
Procedure, shortened: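 HCT116 cells carrying an inducible beta-lactamase reporter were plated at 4000 cells/well, rested 5 h, then exposed to compounds in DMSO (217-fold dilution) for 16 h at 37C. CCF4-AM substrate was loaded 2 h at room temperature; 460/530 nm emission ratio scored gain-of-signal versus DMSO.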

[8] = molecular target: Thyroid hormone receptor alpha (Rattus norvegicus) + Thyroid hormone receptor beta (Rattus norvegicus) (UniProt P18113+P63059); experiment: TOX21_TR_LUC_GH3_Antagonist_Followup: Tox21 GH3 Thyroid Hormone Receptor Antagonism Luciferase Follow-Up Assay (AID 2283942)
Procedure, shortened: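 Rat pituitary GH3 cells with a TRα/TRβ-driven luciferase reporter, 5 h attachment, then 15 concentrations (92 uM to 5nM final) plus 1.0 nM T3 agonist, 24 h at 37C/5% CO2. ONE-Glo luminescence; signal change fitted against DMSO baseline.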

THRB (gene 7068) = THRB (gene 7068) (UniProt P10828); experiment: TOX21_TRB_BLA_Antagonist_Followup_ratio: Tox21 Thyroid Hormone Receptor beta Antagonism Beta-lactamase (BLA) Follow-Up Assay, Ratio (AID 2283958)
Procedure, shortened: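 HEK293T cells with a GAL4-TRb LBD fusion and UAS-bla reporter, 3,000 cells/well in phenol red-free DMEM with 2% charcoal-stripped FBS. Exposed 18 h at 37C to 11 concentrations in triplicate; CCF4 460:530 nm ratio after 2 h, DMSO-referenced.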

[9] = TOX21_TRB_BLA_Antagonist_Followup_viability: Viability Assessment in the Tox21 Thyroid Hormone Receptor beta Antagonism Beta-lactamase (BLA) Follow-Up Assay (AID 2283961)
Procedure, shortened: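 HEK293T cells stably expressing GAL4-DBD/human TRβ-LBD with UAS-bla reporter, 3,000 cells/well in phenol red-free DMEM, 2% charcoal-stripped FBS. Compounds at 11 concentrations in triplicate, 18 h at 37C/5% CO2; viability by CellTiter-Glo luminescence after 30 min at room temperature.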

[10] = molecular target: Retinoic acid receptor RXR-alpha (Homo sapiens) (UniProt P19793); experiment: TOX21_TR_RXR_BLA_Antagonist_Followup_ratio: Tox21 Thyroid Hormone Receptor beta Retinoid X Receptor alpha (RXRa) Antagonism Beta-lactamase (BLA) Follow-Up Assay, Ratio (AID 2283972)
Procedure, shortened: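 RXRa-UAS-bla HEK293T cells in phenol red-free DMEM with 2% charcoal-stripped FBS; compounds at 11 concentrations in triplicate, 16 h at 37C. LiveBLAzer FRET-B/CCF4-AM substrate 2 h at room temperature; read as 460:530 nm ratio versus DMSO.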

[11] = TOX21_TR_RXR_BLA_Antagonist_Followup_viability: Viability Assessment in the Tox21 Thyroid Hormone Receptor beta Retinoid X Receptor alpha (RXRa) Antagonism Beta-lactamase (BLA) Follow-Up Assay (AID 2283979)
Procedure, shortened: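 RXRa-UAS-bla HEK293T cells seeded 2,500/well in phenol red-free DMEM with 2% charcoal-stripped FBS, attached 5 h, then exposed to compounds at 11 concentrations in triplicate for 16 h at 37C/5% CO2. Viability read by CellTiter-Glo ATP luminescence; bidirectional fit versus DMSO.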

Measured: AC50

Sequence of Cellular tumor antigen p53 (Homo sapiens) (P04637 whole entry, looked up): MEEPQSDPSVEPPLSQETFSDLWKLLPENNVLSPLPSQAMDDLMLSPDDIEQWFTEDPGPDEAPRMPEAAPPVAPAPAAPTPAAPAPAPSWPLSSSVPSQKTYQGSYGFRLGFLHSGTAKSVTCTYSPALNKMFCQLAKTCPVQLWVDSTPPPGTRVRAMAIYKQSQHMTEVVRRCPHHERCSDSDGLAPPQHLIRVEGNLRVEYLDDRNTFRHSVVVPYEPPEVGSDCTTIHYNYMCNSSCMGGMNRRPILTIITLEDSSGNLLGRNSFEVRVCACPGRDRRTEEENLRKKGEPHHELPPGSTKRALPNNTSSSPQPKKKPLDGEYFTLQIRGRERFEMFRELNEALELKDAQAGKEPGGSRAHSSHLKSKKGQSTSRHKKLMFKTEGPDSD
Sequence of Retinoic acid receptor RXR-alpha (Homo sapiens) (P19793 whole entry, looked up): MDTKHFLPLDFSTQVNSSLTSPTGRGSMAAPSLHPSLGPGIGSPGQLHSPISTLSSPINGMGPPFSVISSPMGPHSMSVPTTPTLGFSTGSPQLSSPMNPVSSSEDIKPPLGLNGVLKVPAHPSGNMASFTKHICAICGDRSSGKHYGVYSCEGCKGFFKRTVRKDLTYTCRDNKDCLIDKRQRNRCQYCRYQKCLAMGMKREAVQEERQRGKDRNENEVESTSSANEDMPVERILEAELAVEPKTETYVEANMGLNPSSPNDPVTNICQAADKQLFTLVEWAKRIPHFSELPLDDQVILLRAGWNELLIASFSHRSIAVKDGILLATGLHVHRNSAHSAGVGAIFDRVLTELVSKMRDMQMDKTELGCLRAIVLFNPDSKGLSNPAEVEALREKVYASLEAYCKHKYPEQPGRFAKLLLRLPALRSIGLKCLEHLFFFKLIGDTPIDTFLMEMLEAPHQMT
Sequence of THRB (gene 7068) (P10828 whole entry, looked up, the tested form may be a part): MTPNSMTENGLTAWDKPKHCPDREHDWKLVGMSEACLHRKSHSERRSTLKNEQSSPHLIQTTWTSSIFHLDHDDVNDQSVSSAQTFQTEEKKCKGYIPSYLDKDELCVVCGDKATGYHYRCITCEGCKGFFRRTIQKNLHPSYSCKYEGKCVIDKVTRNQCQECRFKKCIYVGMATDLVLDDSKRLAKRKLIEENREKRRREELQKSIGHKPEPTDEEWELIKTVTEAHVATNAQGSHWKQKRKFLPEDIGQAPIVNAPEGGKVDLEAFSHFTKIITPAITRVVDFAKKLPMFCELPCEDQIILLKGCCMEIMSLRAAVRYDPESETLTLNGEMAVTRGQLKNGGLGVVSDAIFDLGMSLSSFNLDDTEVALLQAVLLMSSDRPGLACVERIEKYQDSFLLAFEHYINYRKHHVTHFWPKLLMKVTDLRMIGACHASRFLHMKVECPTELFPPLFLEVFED

COc1ccc(-c2noc(CC(=O)O)c2-c2ccc(OC)cc2)cc1
inactive: [1] | [2] | [3] | [4] | [5] | [6] | [7]

CC(N)C12CC3CC(CC(C3)C1)C2 (stereo unspecified)
inactive: [1] | [2] | [3] | [4] | [5] | [6] | [7]

COc1cc2c(cc1N)oc1ccccc12
inactive: [1] | [2] | [3] | [4] | [5] | [6]
active: [7] 66.1 µM

CO[C@H](C(=O)[C@@H](O)[C@@H](C)O)C1Cc2cc3cc(O[C@H]4C[C@@H](O[C@H]5C[C@@H](O)[C@H](O)[C@@H](C)O5)[C@@H](O)[C@@H](C)O4)c(C)c(O)c3c(O)c2C(=O)[C@H]1O[C@H]1C[C@@H](O[C@H]2C[C@@H](O[C@H]3C[C@](C)(O)[C@H](O)[C@@H](C)O3)[C@H](O)[C@@H](C)O2)[C@H](O)[C@@H](C)O1 (stereo partly specified)
inactive: [2] | [4] | [6] | [9]
active: [1] 23.8 nM and 43.4 nM | [3] 24.2 nM and 37.6 nM | [5] 36 nM and 39.5 nM | [7] 45.6 nM and 49.7 nM | [8] 0.745 µM | THRB (gene 7068) 4.01 µM | [10] 1.36 µM | [11] 1.35 µM

CCOC(=O)CS
inactive: [1] | [2] | [3] | [4] | [5] | [6] | [7]

CC(C)(C)C(=O)OCOC(=O)[C@@H]1N2C(=O)[C@@H](N=CN3CCCCCC3)[C@H]2SC1(C)C
inactive: [1] | [2] | [3] | [4] | [5] | [6] | [7]

O=C1N=C(O)CN1N=Cc1ccc(-c2ccc([N+](=O)[O-])cc2)o1
inactive: [1] | [2] | [3] | [4] | [5] | [6] | [7]

O=S(O)CO
inactive: [1] | [2] | [3] | [4] | [5] | [7]

O=C(O)P(=O)(O)O
inactive: [1] | [2] | [3] | [4] | [5] | [7]

COc1cc(NS(=O)(=O)c2ccc(N)cc2)nc(C)n1
inactive: [1] | [2] | [3] | [4] | [6]

COC(=O)CCc1ccc(OCC(O)CNC(C)C)cc1 (stereo unspecified)
inactive: [1] | [2] | [3] | [4] | [6]

C[N+](C)(CCOc1ccccc1)Cc1cccs1
inactive: [1] | [2] | [3] | [4] | [5] | [7]

CCCCCCCCCCC[C@@H](C[C@@H]1OC(=O)[C@H]1CCCCCC)OC(=O)[C@H](CC(C)C)NC=O
inactive: [1] | [2] | [3] | [4] | [5] | [7]

CN1C[C@@H]2C[C@H]1CN2c1cc2c(cc1F)c(=O)c(C(=O)O)cn2C1CC1
inactive: [1] | [2] | [3] | [4] | [5] | [7]

O=C(O)Cc1ccc(Cl)cc1Cl
inactive: [1] | [2] | [3] | [4] | [6]

N[C@@H](Cc1cc(I)c(O)c(I)c1)C(=O)O
inactive: [1] | [2] | [3] | [4] | [5] | [7]

O=S(=O)(O)CCCS(=O)(=O)O
inactive: [1] | [2] | [3] | [4] | [5] | [7]

COc1ccc(C=CC(=O)OCCC(C)C)cc1
inactive: [1] | [2] | [3] | [4] | [6]
